High-throughput results (PubChem BioAssay)
Mtb betalactam: beta-lactam sensitization of Mtb H37Rv. M. tuberculosis H37Rv growth with meropenem, percent inhibition. inhibition, % at 25 µM. hit rate 0.27% among 330,000. AID 434955; call rule not given here;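 further: growth measured after seven days incubation then overnight dye step; 0% = bacteria only wells and 100% = bacteria with antibiotic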
Rv3671c inh: inhibitors of M. tuberculosis serine protease Rv3671c; P9WHR9; inhibition, % at 5.96 µM; hit rate 0.048% among 320,000; in the data active means inhibition above about 38%;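 further: extracellular domain of Rv3671c used as enzyme; 0% = enzyme with DMSO and 100% = no enzyme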
Target sequence (P9WHR9 whole entry, looked up, the tested form may be a part): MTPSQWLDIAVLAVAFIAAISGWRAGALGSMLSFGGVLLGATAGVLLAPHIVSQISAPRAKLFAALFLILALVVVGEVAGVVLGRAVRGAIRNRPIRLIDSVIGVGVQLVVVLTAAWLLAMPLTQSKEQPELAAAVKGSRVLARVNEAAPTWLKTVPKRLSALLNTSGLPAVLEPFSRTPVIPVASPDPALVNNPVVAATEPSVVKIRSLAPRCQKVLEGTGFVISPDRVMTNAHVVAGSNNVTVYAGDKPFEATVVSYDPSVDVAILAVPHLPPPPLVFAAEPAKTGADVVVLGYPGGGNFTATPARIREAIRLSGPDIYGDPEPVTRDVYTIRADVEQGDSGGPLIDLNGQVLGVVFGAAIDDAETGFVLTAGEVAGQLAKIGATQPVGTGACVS
GDH-TPI counter: GDH-TPI coupled enzyme inhibition counter-screen. hit rate 1.2% among 360,000. AID 588335. inhibition, % at 4.8 µM. GDH-TPI coupled enzyme counterscreen, NADH absorbance; in the data active means inhibition above about 30%;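 further: 0% = DMSO wells and 100% = wells lacking the enzyme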
FBA Mtb inh: Mtb fructose-bisphosphate aldolase inhibition; purified M. tuberculosis FBA, fluorescence read-out; inhibition, % at 1 µM; hit rate 2.3% among 360,000; AID 588726; in the data active means inhibition above about 27%;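 further: 0% = vehicle and 100% = reference inhibitor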
FadD28 FP inh: blocks FadD28 binding to the bisubstrate probe. fluorescence polarization. inhibition, % at 12.5 µM. hit rate 0.22% among 360,000. AID 588549; in the data active means inhibition above about 8.5%, passing the limit was not always enough; inconclusive means no clear call, values can overlap the other calls
UGM FP inh: Mtb UDP-galactopyranose mutase inhibition; P9WIQ1; purified UGM, fluorescence polarization probe displacement; inhibition, % at 10 µM; hit rate 0.06% among 320,000; in the data active means inhibition above about 10%, passing the limit was not always enough; inconclusive means no clear call, values can overlap the other calls
Starred values were filed as active, the others as inactive; ? = inconclusive; nt = no result shown; + = active, no number. An excerpt weighted towards active compounds, which were near 3.7% of everything screened.

SMILES	Mtb betalactam	Rv3671c inh	GDH-TPI counter	FBA Mtb inh	FadD28 FP inh	UGM FP inh
Cc1cn(CC(=O)NCCCn2ccnc2)c(=O)[nH]c1=O	nt	nt	-6.6	0.1	-2.8	nt
Cc1cccc(C(=O)Nc2ccc(S(=O)(=O)N3CCOCC3)cc2C)c1	-2.9	3.8	-3.9	-0.3	-1.3	-1.4
CC(C)n1c(O)c(C=NCc2ccccc2)c(=O)[nH]c1=S	9.4	-0.4	39.9*	-4.3	-4.0	-0.1
O=C(NC(=S)Nc1ccccc1O)c1ccc(-c2ccc(Cl)cc2)o1	88.7	-2.4	15.2	6.7	-2.2	-0.5
N#C/C(=C(\O)c1ccco1)c1ccccn1	2.5	8.3	7.5	9.4	-1.0	-2.8
CC(C)(C)c1ccc2c(c1)OC(C(=O)N/N=C\c1ccc(-c3cccc(C(=O)O)c3)o1)CO2 (stereo not drawn)	0.7	-79.8	38.7*	9.1	-0.5	0.9
Cc1ccc(C)c(C(O)c2ncc(-c3cccc(F)c3)[nH]2)c1 (stereo not drawn)	nt	nt	3.1	3.1	1.7	nt
O=C(NN=Cc1ccc(O)cc1)C(=O)NN=Cc1ccc(O)cc1	nt	nt	67.8*	-7.2	-7.8	nt
COC(=O)C1=CC(C(=O)c2cccs2)=NN(c2ccc(OC)cc2)C1C(=O)OC (stereo not drawn)	5.8	-0.5	17.1	-9.3	-7.0	21.4*
N#Cc1nc(Cc2ccccc2)oc1NCc1ccccc1	5.3	-4.7	1.2	-8.1	0.0	-1.3
O=C(N=Nc1c(O)[nH]c2ccc(Br)cc12)c1ccco1	nt	nt	38.9*	-3.4	-2.9	nt
CC(=O)Oc1ccccc1C(=O)C=Cc1cccc([N+](=O)[O-])c1	nt	nt	14.2	-3.0	-5.3	nt
N=c1c(C(=O)NC2CCCC2)cc2c(=O)n3ccccc3nc2n1CC1CCCO1 (stereo not drawn)	3.5	-7.2	10.4	+	-1.8	-2.5
NS(=O)(=O)c1ccc(NC(=O)Cc2cccs2)cc1	-1.6	nt	-1.5	0.3	-4.1	-2.2
O=C(c1ccco1)N1CCN(C(=O)c2cc(-c3ccncc3)nc3ccc(Br)cc23)CC1	8.8	-5.8	3.4	5.0	-4.4	1.6
O=c1[nH]c(=S)n(-c2cccc(Cl)c2)c(O)c1/C=N/N1CCOCC1	5.1	-1.2	34.7*	-4.0	0.2	-2.5
C#CCOCCOCCOCCNc1nc(N2CCN(C(=O)CCCCCCCCCCNC(=O)[C@@H](CCSC)n3cc(CCO)nn3)CC2)nc(N2CCN(C(=O)CCCCCCCCCCNC(=O)[C@H](CCCN=C(N)N)n3cc(C[C@@H](C)CC)nn3)CC2)n1	99.2	-66.0	10.0	0.6	11.5*	-1.9
Cc1cc(=O)oc2cc3c(cc12)OCO3	-3.0	-5.4	20.0	+	-0.1	-1.7
CN(C)CCCNc1oc(-c2ccccc2)nc1C#N	25.6	-6.4	6.0	130.6*	1.3	-0.2
COc1cccc(/C=C(/C#N)c2nc3ccccc3[nH]2)c1OC(C)C(=O)O (stereo not drawn)	5.0	2.4	19.1	3.4	-2.4	-0.2
CC1(C)CC(=O)C=C(Nc2ccc([N+](=O)[O-])cc2)C1	-5.1	-0.5	47.1*	-3.2	-1.0	0.4
COc1ccc(C(=O)Nc2nc(C)c(C(=O)N(C)C)s2)cc1OC	-2.0	2.8	17.7	1.6	-0.1	0.9
COc1cc2c3c(cccc3c1)C(=O)N(CCN1CCCC1)C2=O	nt	nt	15.9	146.6*	-3.2	nt
CCOC(=O)/C(C#N)=C1/C=C(C)NC(c2ccccc2O)=N1	-6.0	9.9	22.9	6.0	0.5	0.0
CC1(C(=O)NCCC#N)CCN1C(=O)Cc1ccc(-c2ccccc2)cc1 (stereo not drawn)	nt	nt	10.1	-1.3	-3.0	nt
SMILES	Mtb betalactam	Rv3671c inh	GDH-TPI counter	FBA Mtb inh	FadD28 FP inh	UGM FP inh
Cc1c(OC(C)C(=O)O)ccc2c3c(c(=O)oc12)CCCC3 (stereo not drawn)	-3.6	-2.1	3.0	172.6*	-4.3	3.0
COc1ccccc1N/C=C/c1onc(C)c1[N+](=O)[O-]	1.6	4.2	11.7	-26.0	1.2	3.6
CCCc1cc(=O)oc2c3c(cc(OCC(=O)NCCN4CCOCC4)c12)OC(C)(C)CC3	-1.4	-3.5	10.8	180.2*	-3.8	6.1
CCN1C(=NCCc2c[nH]c3ccccc23)N[C@@H](c2ccccc2)[C@H](C(=O)OC)[C@H]1C	-6.6	-7.3	12.8	6.4	-2.3	-1.5
C#CCn1cc2c(c1-c1ccccc1)c(=O)n(C)c(=O)n2C	nt	nt	-1.4	3.8	-3.0	nt
Cn1nc(C(=O)OCc2ccccc2F)c2ccccc2c1=O	2.6	9.3	-4.4	0.7	-1.2	-2.1
C=CCNc1oc(-c2cccc3ccccc23)nc1C#N	1.5	-2.4	7.9	+	1.3	-1.4
CCN(CC)S(=O)(=O)c1ccc2nc(NC(=O)c3cccs3)sc2c1	45.6	-48.9	35.5*	19.4	-4.5	-0.8
COc1cc(C#Cc2c(C=O)n(C)c3ccccc23)cc(OC)c1	3.1	2.7	15.1	6.4	-0.8	2.5
O=C(COC(=O)c1ccc(O)cc1O)Nc1cccc2ccccc12	4.3	-12.5	1.8	-1.8	12.0*	-1.8
Cc1csc(N/N=C/c2ccc(O)c([N+](=O)[O-])c2)n1	-0.9	14.7	39.1*	-5.2	9.3*	2.2
CCC1(CC)SCCNC1=O	nt	nt	3.9	0.5	1.8	nt
COc1cc(C2c3cc4c(cc3OC(NCc3ccccc3)C2C)OCO4)cc(OC)c1OC (stereo not drawn)	nt	nt	-0.9	-0.6	-1.2	nt
N#Cc1cccc(-c2csc(C(O)c3ccc(F)cc3)n2)c1 (stereo not drawn)	nt	nt	5.3	2.4	-2.5	nt
CC(=O)NCCC1CCN(c2nc3nonc3nc2N(C)Cc2ccccc2)CC1	-1.4	-2.0	37.2*	0.4	-4.6	0.5
CC(C)c1ccccc1NC(=S)NCC1(N(C)C)CCCCC1	5.6	6.2	0.0	2.1	-2.3	1.1
O=c1[nH]c(=S)n(Cc2ccc(F)cc2)c(O)c1C=NCc1cccnc1	12.2	-9.5	35.0*	-3.4	0.4	1.3
C#CCOCCOCCOCCNc1nc(N2CCN(C(=O)CCCCCCCCCCNC(=O)[C@H]([C@@H](C)CC)n3cc(CCCCN=C(N)N)nn3)CC2)nc(N2CCN(C(=O)CCCCCCCCCCNC(=O)[C@@H]([C@H](C)O)n3cc(C)nn3)CC2)n1	0.4	-26.4	7.6	0.6	15.0*	0.4
CC1=CC(c2ccc(Cl)cc2)n2nc(N3C(=O)CCC3=O)nc2N1 (stereo not drawn)	-3.0	4.9	15.5	167.3*	-0.6	4.9
CCC(=O)Nc1cc(-c2nn(C)c(=O)c3ccccc23)ccc1N1CCOCC1	-4.2	0.6	4.3	-3.2	-1.5	-3.3
Cc1ccc(C)c(-n2c(=O)c(C#N)cc3c(=O)n4ccccc4nc32)c1	0.7	5.0	3.9	133.4*	-0.6	0.4
CCOc1ccc2oc(C(=O)OCC(=O)NC(=O)NC)c(C)c2c1	7.2	-0.7	15.6	8.2	-3.2	-0.7
CC(=O)OCCN1C(=O)c2cccc3cc([N+](=O)[O-])cc(c23)C1=O	94.5	4.5	nt	nt	nt	-0.2
COc1ccc(CNc2oc(-c3cccc4ccccc34)nc2P(=O)(OC)OC)cc1	-6.8	-1.3	6.6	+	-2.5	-1.5
CC(=O)c1ccc(NC(=O)/C(=C\c2ccco2)NC(=O)c2ccco2)cc1	-4.8	-2.2	30.9*	0.2	0.2	-1.3
